The source of these data is article PMC8384837, “Expanding the binding specificity for RNA recognition by a PUF domain”.

Assay in all cases: yeast three-hybrid, YBZ-1, SC-Leu-His + 0.5 mM 3-AT, 4 days
Settings in all cases: tags: N-Gal4 AD-HA kept; label: inside an RPR1-promoter hybrid RNA with tandem MS2 sites; ssRNA

Test [1] concerns the target PUM1 PUF domain R5-RRN (Homo sapiens, UniProt Q14671 828-1176, C1007R;Q1011N). The essentials: (§1)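 The interaction score is the logarithmic change in variant frequency from input to selection. It uses log2, with a pseudocount of 1 for absent variants, and frequencies came from PCR-amplified, Illumina-sequenced repeat regions. The libraries were Pumilio-1 PUF domains randomized at the three base-contacting residues per repeat, co-expressed with matching RNA elements in strain YBZ-1 (LexA–MS2 coat fusion, HIS3 reporter). Plating lasted four days on SC-Leu (input) or SC-Leu-His + 0.5 mM 3-AT (selection).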

For test [2], the target named is PUM1 PUF domain R5-ARR (Homo sapiens, UniProt Q14671 828-1176, C1007A;Q1011R). An outline of the steps: as §1
Sequence of PUM1 PUF domain R5-ARR (Q14671 828-1176 C1007A/Q1011R): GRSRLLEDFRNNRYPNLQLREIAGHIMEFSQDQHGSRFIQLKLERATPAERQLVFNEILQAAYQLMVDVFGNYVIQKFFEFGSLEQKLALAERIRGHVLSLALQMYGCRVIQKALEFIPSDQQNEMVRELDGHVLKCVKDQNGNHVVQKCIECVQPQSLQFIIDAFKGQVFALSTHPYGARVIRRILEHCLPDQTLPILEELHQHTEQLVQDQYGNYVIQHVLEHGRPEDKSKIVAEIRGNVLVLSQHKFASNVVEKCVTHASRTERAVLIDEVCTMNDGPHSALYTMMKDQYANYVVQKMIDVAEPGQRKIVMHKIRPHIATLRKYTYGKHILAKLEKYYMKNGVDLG
In test [3] the target is PUM1 PUF domain R3-TCE (Homo sapiens, UniProt Q14671 828-1176, C935T;R936C;Q939E). The essentials:
as §1

For test [4], the target named is PUM1 PUF domain R3-GFG (Homo sapiens, UniProt Q14671 828-1176, C935G;R936F;Q939G). The essentials:
as §1

For test [5], the target named is PUM1 PUF domain R8-LWR (Homo sapiens, UniProt Q14671 828-1176, N1122L;Y1123W;Q1126R). An outline of the steps:
as §1

In test [6] the target is PUM1 PUF domain R8-VWQ (Homo sapiens, UniProt Q14671 828-1176, N1122V;Y1123W). The essentials:
as §1

Test [7] has as its target PUM1 PUF domain R8-SWG (Homo sapiens, UniProt Q14671 828-1176, N1122S;Y1123W;Q1126G). The essentials: as §1
The target in test [8] is PUM1 PUF domain R8-RGK (Homo sapiens, UniProt Q14671 828-1176, N1122R;Y1123G;Q1126K). The essentials:
as §1

In test [9] the target is PUM1 PUF domain R8-PFK (Homo sapiens, UniProt Q14671 828-1176, N1122P;Y1123F;Q1126K). An outline of the steps: as §1
Sequence of PUM1 PUF domain R8-PFK (Q14671 828-1176 N1122P/Y1123F/Q1126K): as the sequence (Q14671 828-1176 C1007A/Q1011R) above, with A180C, R184Q, N295P, Y296F, Q299K counted along it
For test [10], the target named is PUM1 PUF domain R1-RKM (Homo sapiens, UniProt Q14671 828-1176, S863R;R864K;Q867M). The essentials:
as §1

Test [11] deals with PUM1 PUF domain R3-KSG (Homo sapiens, UniProt Q14671 828-1176, C935K;R936S;Q939G). The essentials:
as §1

Test [12] concerns the target PUM1 PUF domain R3-GRF (Homo sapiens, UniProt Q14671 828-1176, C935G;Q939F). An outline of the steps:
as §1

Test [13] addresses PUM1 PUF domain R3-GPS (Homo sapiens, UniProt Q14671 828-1176, C935G;R936P;Q939S). An outline of the steps:
as §1

For test [14], the target named is PUM1 PUF domain R3-NPR (Homo sapiens, UniProt Q14671 828-1176, C935N;R936P;Q939R). An outline of the steps: as §1
Sequence of PUM1 PUF domain R3-NPR (Q14671 828-1176 C935N/R936P/Q939R): as the sequence (Q14671 828-1176 C1007A/Q1011R) above, with C108N, R109P, Q112R, A180C, R184Q counted along it
The target of test [15] is PUM1 PUF domain R7-GGN (Homo sapiens, UniProt Q14671 828-1176, S1079G;N1080G;E1083N). The essentials: as §1
In test [16] the target is PUM1 PUF domain R7-RVV (Homo sapiens, UniProt Q14671 828-1176, S1079R;N1080V;E1083V). The essentials:
as §1

For test [17], the target named is PUM1 PUF domain R4-SNM (Homo sapiens, UniProt Q14671 828-1176, N971S;H972N;Q975M). An outline of the steps:
as §1

In test [18] the target is PUM1 PUF domain R3-APF (Homo sapiens, UniProt Q14671 828-1176, C935A;R936P;Q939F). The essentials:
as §1

Test [19] has as its target PUM1 PUF domain R4-SMT (Homo sapiens, UniProt Q14671 828-1176, N971S;H972M;Q975T). An outline of the steps:
as §1

Test [20] has as its target PUM1 PUF domain R4-EWY (Homo sapiens, UniProt Q14671 828-1176, N971E;H972W;Q975Y). The essentials:
as §1

Sequence of PUM1 PUF domain R5-RRN (Q14671 828-1176 C1007R/Q1011N): as the sequence (Q14671 828-1176 C1007A/Q1011R) above, with A180R, R184N counted along it
Sequence of PUM1 PUF domain R4-SMT (Q14671 828-1176 N971S/H972M/Q975T): as the sequence (Q14671 828-1176 C1007A/Q1011R) above, with N144S, H145M, Q148T, A180C, R184Q counted along it
Sequence of PUM1 PUF domain R3-GFG (Q14671 828-1176 C935G/R936F/Q939G): as the sequence (Q14671 828-1176 C1007A/Q1011R) above, with C108G, R109F, Q112G, A180C, R184Q counted along it
Sequence of PUM1 PUF domain R3-GPS (Q14671 828-1176 C935G/R936P/Q939S): as the sequence (Q14671 828-1176 C1007A/Q1011R) above, with C108G, R109P, Q112S, A180C, R184Q counted along it
Sequence of PUM1 PUF domain R3-GRF (Q14671 828-1176 C935G/Q939F): as the sequence (Q14671 828-1176 C1007A/Q1011R) above, with C108G, Q112F, A180C, R184Q counted along it
Sequence of PUM1 PUF domain R3-TCE (Q14671 828-1176 C935T/R936C/Q939E): as the sequence (Q14671 828-1176 C1007A/Q1011R) above, with C108T, R109C, Q112E, A180C, R184Q counted along it
Sequence of PUM1 PUF domain R1-RKM (Q14671 828-1176 S863R/R864K/Q867M): as the sequence (Q14671 828-1176 C1007A/Q1011R) above, with S36R, R37K, Q40M, A180C, R184Q counted along it

Regarding “GGCUAGAACUAGUGGAUCCCCCGGCGCCCGGCGGCUCGAGCCCGGGUAAGUGUGAAUAGUCUGCAUGCCGCCGGGCGCCAUGCCUGCAGGUCGACUCUAGAAAACAUG”, in test [1], the binding signal is 1.8 log2 enrichment (interaction score).
Still for that read-out and setting: with “GGCUAGAACUAGUGGAUCCCCCGGCGCCCGGCGGCUCGAGCCCGGGUAAGUGUUAAUAGUCUGCAUGCCGCCGGGCGCCAUGCCUGCAGGUCGACUCUAGAAAACAUG” the figure was 3.66 log2 enrichment (interaction score).
For the sequence “GGCUAGAACUAGUGGAUCCCCCGGCGCCCGGCGGCUCGAGCCCGGGUAAGUGUCAAUAGUCUGCAUGCCGCCGGGCGCCAUGCCUGCAGGUCGACUCUAGAAAACAUG”, the binding signal in [1] is 4.4 log2 enrichment (interaction score); in test [2], 4.7 log2 enrichment (interaction score).
As to “GGCUAGAACUAGUGGAUCCCCCGGCGCCCGGCGGCUCGAGCCCGGGUAAGUGUAAGUAGUCUGCAUGCCGCCGGGCGCCAUGCCUGCAGGUCGACUCUAGAAAACAUG”, the binding signal in [3] was 5.59 log2 enrichment (interaction score); in test [4], 1.23 log2 enrichment (interaction score).
Consider “GGCUAGAACUAGUGGAUCCCCCGGCGCCCGGCGGCUCGAGCCCGGGUAAGCGUAAAUAGUCUGCAUGCCGCCGGGCGCCAUGCCUGCAGGUCGACUCUAGAAAACAUG”, for which the binding signal is 4.82 log2 enrichment (interaction score) in [5]; 2.89 log2 enrichment (interaction score) in test [6]; 2.43 log2 enrichment (interaction score) in test [7]; 2.62 log2 enrichment (interaction score) in test [8]; 4.13 log2 enrichment (interaction score) in [9].
For the sequence “GGCUAGAACUAGUGGAUCCCCCGGCGCCCGGCGGCUCGAGCCCGGGUAAGUGUAAAUUGUCUGCAUGCCGCCGGGCGCCAUGCCUGCAGGUCGACUCUAGAAAACAUG”, the binding signal in test [10] was 3.28 log2 enrichment (interaction score).
For the sequence “GGCUAGAACUAGUGGAUCCCCCGGCGCCCGGCGGCUCGAGCCCGGGUAAGUGUAAUUAGUCUGCAUGCCGCCGGGCGCCAUGCCUGCAGGUCGACUCUAGAAAACAUG”, the binding signal was 2.51 log2 enrichment (interaction score) in test [11], 0.84 log2 enrichment (interaction score) in test [12], 1.97 log2 enrichment (interaction score) in test [13] and 2.25 log2 enrichment (interaction score) in [14].
Take “GGCUAGAACUAGUGGAUCCCCCGGCGCCCGGCGGCUCGAGCCCGGGUAAGUUUAAAUAGUCUGCAUGCCGCCGGGCGCCAUGCCUGCAGGUCGACUCUAGAAAACAUG”: the binding signal is 3.78 log2 enrichment (interaction score) in test [15] and 2.58 log2 enrichment (interaction score) in [16].
As to “GGCUAGAACUAGUGGAUCCCCCGGCGCCCGGCGGCUCGAGCCCGGGUAAGUGUAAAUAGUCUGCAUGCCGCCGGGCGCCAUGCCUGCAGGUCGACUCUAGAAAACAUG”, the binding signal in test [5] is 4.7 log2 enrichment (interaction score); in [17], 2 log2 enrichment (interaction score); in [7], 2.95 log2 enrichment (interaction score); in test [8], 0.16 log2 enrichment (interaction score); in test [18], 5.42 log2 enrichment (interaction score); in [1], 2.02 log2 enrichment (interaction score). Also, the binding signal in test [12] was 4.89 log2 enrichment (interaction score); in [2], 4.33 log2 enrichment (interaction score); in [4], 3.47 log2 enrichment (interaction score); in test [13] it was 2.12 log2 enrichment (interaction score); in test [19] it was 1.34 log2 enrichment (interaction score); in test [9], 5.15 log2 enrichment (interaction score).
For the sequence “GGCUAGAACUAGUGGAUCCCCCGGCGCCCGGCGGCUCGAGCCCGGGUAAGUGUAUAUAGUCUGCAUGCCGCCGGGCGCCAUGCCUGCAGGUCGACUCUAGAAAACAUG”, the binding signal in test [17] was 2.9 log2 enrichment (interaction score); in [20] it was 5.52 log2 enrichment (interaction score); in test [19] it was 5.3 log2 enrichment (interaction score).
